For 44 compounds, Potency and max response results are on record in PubChem BioAssay AID651814 (National Center for Advancing Translational Sciences (NCATS), 2012).

About 590 (28%) of roughly 2,100 compounds were called active. Another 42% or so got no clear call; they are omitted. Some of the results follow. A number with no mark means an inactive call. Calls follow the shape of the dose curve; as a rule, active = well fitted inhibition curve with a large enough effect; inconclusive = small, poorly fitted or top-dose-only effect; inactive = flat fitted curve, though single readings scatter.
Potency is read from the fitted curve at half-maximal effect.

DNA dC->dU-editing enzyme APOBEC-3F (Homo sapiens), sequence (Q8IUX4 whole entry, looked up): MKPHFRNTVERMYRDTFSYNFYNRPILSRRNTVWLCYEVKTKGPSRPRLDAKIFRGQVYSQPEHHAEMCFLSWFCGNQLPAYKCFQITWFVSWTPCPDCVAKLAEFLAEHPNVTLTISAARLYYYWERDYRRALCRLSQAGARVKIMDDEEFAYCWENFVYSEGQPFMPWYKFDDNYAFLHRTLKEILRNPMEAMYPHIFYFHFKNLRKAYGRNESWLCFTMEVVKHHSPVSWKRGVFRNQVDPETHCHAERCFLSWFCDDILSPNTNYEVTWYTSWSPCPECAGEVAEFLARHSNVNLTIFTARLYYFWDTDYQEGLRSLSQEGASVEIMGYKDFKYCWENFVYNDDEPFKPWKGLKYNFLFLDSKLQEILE

For the assay, the target named is DNA dC->dU-editing enzyme APOBEC-3F (Homo sapiens) (UniProt Q8IUX4). In words: qHTS for inhibitors of Vif-A3F interactions: Cherry picks. Also: nearly all actives have a fitted effect of over 70% in size.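 As to max response: % of control where 0% means no effect; active compounds raise eYFP fluorescence by blocking Vif-driven A3F loss.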 The following applies: HeLa A3F-eYFP + Vif (tagged APOBEC3F with the HIV-1 protein that degrades it), eYFP fluorescence, 24 h. The source says:
The recent discovery and characterization of host restriction factors, which provide a potent defense to invading retroviruses, has provided new targets for antiviral drug development. APOBEC3G (A3G) and APOBEC3F (A3F) are potent cytidine deaminases that block HIV-1 replication; HIV-1 expresses the Vif protein, which counteracts A3G and A3F by binding to them and inducing their proteasomal degradation. The Vif-A3G and Vif-A3F interactions provide two potential targets for development of small molecules which can interfere with the ability of Vif to degrade A3G or A3F. […] To identify inhibitors that can interfere with Vif mediated degradation of A3G and A3F, we have developed Hela cell lines that stably express A3G or A3F tagged with eYFP at the C-terminal end (A3G-eYFP or A3F-eYFP, respectively) and Vif. In the absence of an inhibitor, Vif induces degradation of A3G-eYFP and A3F-eYFP, and the cells are not fluorescent. In the presence of an inhibitor, it is expected that Vif will be unable to degrade A3G-eYFP and/or A3F-eYFP, resulting in an increase in yellow fluorescence. In this assay, Vif A3F was screened against the cherry picks ordered from the MLSMR. NIH Chemical Genomics Center [NCGC] NIH Molecular Libraries Probe Centers Network [MLPCN] MLPCN Grant: MH093245 Assay Submitter (PI): Vinay Pathak, National Cancer Institute
A3F-Vif cells were harvested from T225 flask and resuspended in phenol free OPTI-MEM medium with 5% FBS. Then 5 uL of 140,000 cells/mL resuspended cells was dispensed into each well of low base Aurora COC 1,536-well plates (black walled, clear bottom) using a Multidrop Combi dispenser. After overnight culture at 37 deg C with 5% CO2, a total of 23 nL of compounds at 5 selected concentrations from the NPC or positive control (2 mM stock of MG132) in DMSO was transferred to each well of the assay plate using a pintool (Kalypsys, San Diego, CA), and the plates were further incubated at 37 deg C with 5% CO2 for 24 hours. After that, the plates were measured on Acumen Explorer (TTP Lab Tech). The fluorescence was detected by 488 nm/Ex and […].
In general terms: In qHTS, concentration-response curves come from the screen itself.
In the case of `CCc1cc[n+](-c2nc3ccccc3nc2[N-]S(=O)(=O)c2ccc(Br)s2)cc1`, the Potency is 23.1 µM (active). Same read-out and setting: then `CC(C)OC(=O)c1c2c(n3ccccc13)C(=O)c1ccccc1C2=O`, with 4.61 µM (active). Turning to `COc1ccc(CCNC(=O)CC2(CC3=NS(=O)(=O)c4ccccc4N3)CCCC2)cc1OC`, the max response was -0.97%. For `Cc1cc(C)cc(NC(=O)/C=C/c2ccc([N+](=O)[O-])s2)c1`, the Potency was 10.3 µM (active). The same measure, in the same setting: as for `N#Cc1cccn1-c1nccc(-c2cccs2)n1`, the figure is 12.5 µM (active); as for `O=C1S/C(=C/c2ccc(N3CCOCC3)o2)C(=O)N1Cc1c(F)cccc1Cl`, 2.5 µM (active); as for `N#CC1=C(N)C(C#N)(C#N)[C@H](c2c(F)cccc2F)[C@H]2CC3(CC=C12)OCCO3`, 20.6 µM (active).

`CCOC(=O)c1c(CN(CC)CC)n(-c2ccccc2)c2ccc(O)cc12`: the max response was 0.203%. As for `Cc1ccc(NC(=O)/C=C/c2ccc([N+](=O)[O-])s2)cc1`, the Potency is 5.17 µM (active). With `CN(C)S(=O)(=O)c1ccc2c(c1)/C(=C/c1cc3c([nH]1)CCCC3)C(=O)N2`, the Potency was 2.23 µM (active). On the same count and under the same terms, as for `Cc1ccc2[nH]cc(/C=C/c3cc[n+](C)cc3)c2c1`, the figure is 1.4 µM (active). With `CC(C)n1cnc2c(NCc3ccccc3)cc(N[C@H](C)CO)cc21`, the Potency is 12.5 µM (active). As for `COc1ccc2c(Cl)c(C(=O)N/N=C3\CCCC(=O)C3)sc2c1`, the Potency is 14 µM (active).

With `COc1ccc2oc(=N)c(C(=O)Nc3ccc(F)cc3)cc2c1`, the max response is -21%.

On to `O=[N+]([O-])c1ccccc1S(=O)(=O)Nc1ccc(-c2ccc(N3CCOCC3)nn2)cc1`, for which the max response was -8.95%.

Turning to `CCOC(=O)Cc1csc(NC(=O)c2sc3nc4c(C)cc(C)cc4cc3c2N)n1`, the Potency is 20.6 µM (active). Consider `CCOC(=O)c1c(-c2ccc(OC)cc2)csc1/N=C/C1C(=O)CCCC1=O`, for which the max response was -2.18%. Take `Nc1c(C(=O)N/N=C/c2ccc(F)cc2)oc2nc(-c3ccccc3)cc(-c3ccco3)c12`: the Potency was 7.9 µM (active).

As to `COc1ccc(CN(C(C)=O)c2cccc(C)c2C)cc1`, the max response is -29.4%. `COc1ccc(OC)c2sc(NC(=O)CCS(=O)(=O)c3ccccc3)nc12`: the max response is -17.2%.

With `Cc1ccc(NC(=S)N=Nc2c(O)n(C)c3ccc(S(=O)(=O)N4CCOCC4)cc23)cc1`, the max response is 3.82%. On the same count and under the same terms, as for `CN1CCC(OC(=O)c2cc3cc(Cl)cc(Cl)c3oc2=O)CC1`, the figure is 3.05%.

In the case of `O=S(=O)(Nc1cc(Sc2ncn[nH]2)c(O)c2ccccc12)c1ccccc1`, the max response is -29.8%. The same measure, in the same setting: then `C(=C\c1ccco1)/C1=NN(c2ccccc2)C(c2ccco2)C1` (centres undefined), with -27.8%; and `CC1CC(=O)C2=C(C1)OC(N)=C(C#N)C2c1coc2ccccc2c1=O` (centres undefined), with -25.1%.

For `Cc1ccc(-c2ccc(/C=N/NC(N)=S)o2)cc1`, the max response was -8.18%. In the case of `CCOc1cc(C)nc(NCc2ccccc2)n1`, the max response is -21.9%. Consider `Cc1nc2cc(NC(=O)CSc3nc4c(C)cccc4cc3C#N)ccc2s1`, for which the Potency is 11.6 µM (active). The same measure, in the same setting: as for `O=C(NCc1ccco1)c1cccc2c1C(=O)c1ccc(N3CCC(Cc4ccccc4)CC3)cc1S2(=O)=O`, the figure is 23.1 µM (active). In the case of `Nc1c(C(=O)c2ccccc2)sc2snc(SCC(=O)c3ccccc3)c12`, the Potency is 17.7 µM (active). On the same count and under the same terms, then `Cc1cc([N+](=O)[O-])ccc1-c1ccc(/C=N/NC(=O)c2ccc(Br)o2)o1`, with 18.4 µM (active).

Regarding `CCCCN(C)CC(O)Cn1cc(/C=C/C(=O)c2cccs2)c2ccccc21` (centres undefined), the Potency was 20.6 µM (active).

Turning to `CC(=O)/C(N=Nc1cc(C)ccc1O)=C(\C)O`, the Potency was 20.6 µM (active). As to `O=C(O)CCCN1C(=O)/C(=C\C(Cl)=C\c2ccccc2)SC1=S`, the Potency is 4.44 µM (active).

As to `COc1ccc(-c2csc(NC(=S)NC(=O)/C=C/c3ccco3)n2)cc1Br`, the Potency is 7.04 µM (active). Same read-out and setting: as for `COc1ccc2nc(C)cc(SCC(=O)N/N=C/c3cccc4ccccc34)c2c1`, the figure is 11.2 µM (active). Same read-out and setting: then `CN(C)c1ccc(/C=C/c2cc[n+](C)cc2)cc1`, with 15.8 µM (active).

In the case of `Cc1ccc2nc(/C(C#N)=C/c3ccc(-c4cccc([N+](=O)[O-])c4)o3)[nH]c2c1`, the max response is -29.2%. On the same count and under the same terms, as for `COc1ccc(C)cc1NCc1cc(=O)oc2cc(-c3ccccc3)c(O)cc12`, the figure is -18.7%.

Take `Cc1ccc(NC2=C(Cl)C(=O)N(C3CCCCC3)C2=O)cc1`: the max response was -3.54%.

On to `CC(C)CCNC(=O)c1ccc2c(c1)NC(=O)C(CS(=O)(=O)Cc1cccc(Br)c1)N2` (centres undefined), for which the max response is 0.102%. Take `CCOc1cc(N(CC)CC)ccc1/C=C(/C#N)c1nc2ccccc2[nH]1`: the Potency is 1.46 µM (active). On to `COc1cccc(Sc2ccccc2/C=N/NC(N)=O)c1`, for which the max response was -25.5%. Still for that read-out and setting: as for `O=C(NN=Cc1c(O)ccc2ccccc12)c1ccc2c(c1)OCO2`, the figure is -14.5%.
